Rows were chosen to be rich in hits. Some 12% of all compounds tested hit in one or more screens of this group.
ROMK primary: modulates human ROMK potassium channel activity. AID 1918. B-score at 10 µM. Tet-inducible ROMK, thallium flux fluorescence; actives lie on both sides. 130,000 compounds, 2% hits;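 active = signal ratio slope over the read window, or its plate-corrected B-score, at least 3 SD from the plate mean, either direction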;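 also: B-score of the F/F0 ratio slope over 7 to 12 s after thallium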
KCC2 mod: modulates chloride dependent transport by human KCC2; B-score of Tl+ flux slope (higher = more flux/activation; lower = inhibition) at 10 µM; 190,000 compounds, 2.2% hits; AID 1456; Q9H2X9; KCC2 cells, thallium flux FluoZin-2 fluorescence;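 active = thallium flux slope and its plate-corrected score both differing from the plate sample mean at a set confidence after two filtering rounds, in either direction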;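 also: slope of fluorescence scaled to starting intensity during 10 to 20 s after thallium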
WT yeast gro inh: growth inhibition of WT yeast, mitochondrial fusion screen; mitochondrial fusion phenotypic screen, WT strain; 190,000 compounds, 2.1% hits; inhibition, % at 10 µM; in the data active = inhibition above about 58%; tested in S. cerevisiae
Calpain2 inh: inhibitors of pig calpain II; 220,000 compounds, 0.37% hits; inhibition, % at 16 µM; purified calpain II, fluorogenic peptide substrate, 30 min; AID 1236;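 active = inhibition above about 50%, limit read from the data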
L major viab: reduces viability of Leishmania major promastigotes | resazurin fluorescence viability | inhibition, % at 10 µM | 200,000 compounds, 9% hits; in the data active = inhibition above about 50%;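 also: promastigotes grown with compound for 44 hours at 28 °C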
Lmaj promast 1uM: inhibitors of Leishmania major promastigote growth, repeat at 1 uM; shares compounds with L major viab; L. major promastigote growth, resazurin fluorescence, 48 h; inhibition, % at 1 µM; 1,100 compounds, 13% hits; AID 1258;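 active = inhibition above about 50% in both repeat tests, limit read from the data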
Starred values were filed as active, the others as inactive; i = inactive; nt = no result given.

SMILES	ROMK primary	KCC2 mod	WT yeast gro inh	Calpain2 inh	L major viab	others
COc1ccc(-n2nc(C(=O)NCC(=O)Nc3ccccn3)c3ccccc3c2=O)cc1Cl	nt	-0.036	-7	-12	-5
CCCn1c(-c2ccc(OC)cc2)nc2ccccc21	nt	-1.4	32	2	96*	Lmaj promast 1uM=12
Cc1ccc2c(c1)c1c3n2CCN(C(=O)CN2CCN(C)CC2)C3CCC1 (configuration not stated)	nt	1.4	3	-34	21
COc1ccc(N2CCN(C(=O)c3ccc(N(C)S(=O)(=O)c4ccc(C)cc4)cc3)CC2)cc1	-1.7	-1.5	29	40	36
Cc1ccc(Cn2ncc(C)c2N)o1	0.26	1.2	3	26	-5
CC(=O)/C=C1\SC(CC(=O)O)C(=O)N1c1ccccc1 (configuration not stated)	-0.044	0.11	-2	-18	-5
CC(C)Cn1nc(NC(=O)C2CCCO2)c2cc3ccccc3nc21 (configuration not stated)	nt	0.12	-2	nt	63*	Lmaj promast 1uM=-17
COC(=O)c1c(NC(=O)c2ccc(C)c(S(=O)(=O)Nc3ccccc3C)c2)sc2c1CCCC2	nt	nt	8	-214	34
O=Cc1ccc(OC2OCCOC2Oc2ccc(C=O)cc2)cc1 (configuration not stated)	0.31	-0.083	-9	-21	53*	Lmaj promast 1uM=1
COc1cc(S(=O)(=O)Nc2cc(C)cc(C)c2)ccc1F	-0.34	0.079	-1	-2	9
Cc1cccc(Cl)c1NC(=O)N1CCCN(c2ncccc2[N+](=O)[O-])CC1	nt	nt	nt	4	nt
NC(=S)Nc1cccc2cc3ccccc3cc12	-1.8	nt	-8	-145	98*	Lmaj promast 1uM=-7
N#Cc1cc2sc3nnc(-c4ccncc4)n3c2cc1C#N	nt	-0.34	-2	7	54*	Lmaj promast 1uM=17
CCCS(=O)(=O)c1c(S(=O)(=O)CCC)c2c3ccccc3ccn2c1C(=O)OC	nt	0.68	8	-80	82*	Lmaj promast 1uM=0
COc1ccc(N2COC3c4cccc5cccc(c45)C32)cc1 (configuration not stated)	-0.59	-0.85	17	11	75*	Lmaj promast 1uM=-3
CC(/C=C/c1ccco1)=N/NC(=O)c1ccccc1Cl	nt	-0.33	6	9	-4
Cc1c2ccccc2nc2c(F)c(NC(C)C)c(F)c(F)c12	nt	1.3	16	-66	50*	Lmaj promast 1uM=10
Cc1cc2c(c(/C=C/C(=O)c3ccccc3)c1)OC1(C=C2)Oc2ccccc2C(=O)N1C (configuration not stated)	0.0066	1.1	0	-90	98*	Lmaj promast 1uM=25
CC1CCCN(C(=O)C2CCCN(S(=O)(=O)c3cccc4nsnc34)C2)C1 (configuration not stated)	-0.15	nt	11	-19	31
CC(C)NC(=O)c1onc(CSc2cccc3ccccc23)c1C(=O)O	nt	-0.55	0	-15	-8
Cc1cccc(C)c1NC(=O)CSc1nnc(-c2ccco2)c(-c2ccco2)n1	nt	-0.0012	5	-22	83*
Cn1c(CN2CCCC2)nc2cc(NS(=O)(=O)c3ccc(Cl)cc3)ccc21	nt	0.32	nt	6	99*	Lmaj promast 1uM=-11
Cn1c(=O)c2c(nc(CN3CCN(c4ccc(F)cc4)CC3)n2Cc2ccccc2F)n(C)c1=O	nt	nt	0	-34	18
CC(C)c1ccc(CN2CCN(C(=O)CCl)CC2)cc1	-0.54	0.95	4	i	99*
CCN(CC)C(=O)C(=O)Nc1ccc(OC)c(Cl)c1	-0.62	0.67	-18	-10	-7
SMILES	ROMK primary	KCC2 mod	WT yeast gro inh	Calpain2 inh	L major viab	others
COc1ccc(C(=O)c2ccc(N(C)C)cc2)c(OC)c1	nt	0.37	-6	-4	-7
O=C(Nc1nc2ccccc2[nH]1)C1CCCO1 (configuration not stated)	nt	0.042	0	4	-4
COc1ccc(C2C(C#N)=C(C)NC3=C2C(=O)c2ccccc23)cc1 (configuration not stated)	-0.49	nt	1	-15	21
Cc1nn(C)c(C)c1/C=N/N=C1\CCC2C3CCc4cc(O)ccc4C3CCC12C (configuration not stated)	0.29	0.25	5	-66	98*	Lmaj promast 1uM=2
CCN1/C(=C2/SC(=S)NC2=O)Sc2ccccc21	-0.097	0.82	2	-3	77*
Cc1cc(C)c(C#N)c(SCC(=O)c2ccccc2)n1	-1.5	-1.2	-1	5	100*	Lmaj promast 1uM=40
Cc1cc([N+](=O)[O-])nn1CCCC(=O)Nc1cc(Oc2ccc(F)cc2)cc([N+](=O)[O-])c1	-0.22	0.55	27	5	5
CN(c1ccccc1)P(=O)(N(C)c1ccccc1)N(C)c1ccccc1	1.2	0.8	9	0	98*	Lmaj promast 1uM=5
CCOC(=O)c1cc(-c2cccs2)nc2c1c(C)nn2-c1ccccn1	-0.023	-1.5	69*	-350	38
COc1ccc(/C=C/c2cc[n+](C(=O)Cc3ccccc3)cc2)cc1	-0.77	-1.2	5	-8	100*	Lmaj promast 1uM=98*
CN1CCCN(C2C3CC4CC(C3)CC2C4)CC1 (configuration not stated)	nt	-0.27	32	5	52*	Lmaj promast 1uM=-12
O=C(NC1CCN(Cc2ccccc2)CC1)C1COc2ccccc2O1 (configuration not stated)	0.52	-0.18	17	-8	92*
C=CCNC1=C(Cl)C(=O)N(c2ccccc2Cl)C1=O	nt	0.035	-10	9	-4
Cc1cc(-c2n[nH]c(=S)n2/N=C/c2cccs2)n[nH]1	nt	0.74	7	-5	-7
CSc1nnc(Cc2sc(-c3ccccc3)nc2-c2ccccc2)o1	0.013	-0.99	9	3	93*	Lmaj promast 1uM=-11
Cc1ccc(Cn2nnnc2CN2CCC(O)(c3ccccc3F)CC2)cc1	nt	-0.66	-5	6	0
Cc1ccccc1-c1cc2c(nn1)-c1ccccc1C2=O	1.6	nt	55	7	93*	Lmaj promast 1uM=-13
COc1cccc(/C=N/n2c(SC)nnc2-c2ccccc2)c1OC	nt	nt	11	-323	84*	Lmaj promast 1uM=22
O=C(CSc1nnc(-c2ccccc2O)o1)N1CCc2ccccc2C1	-1.1	-1.1	-2	3	-3
CN(C)CCCN1c2ccccc2Sc2ccccc21	nt	-0.8	13	-9	17
COc1ccc(CCNC(=O)COC(=O)Cn2cnc3ccccc3c2=O)cc1	nt	-0.14	nt	0	nt
C=CCSC(=S)NC1CCS(=O)(=O)C1 (configuration not stated)	0.53	-0.082	-14	3	93*	Lmaj promast 1uM=6
O=C1C2ON(c3ccc(Br)cc3)C(c3cccnc3)C2C(=O)N1C1CCCCC1 (configuration not stated)	0.1	-0.35	-3	34	85*	Lmaj promast 1uM=72*
COc1ccc(NC(=O)C23CC4CC(C2)CC(n2cnc(Br)n2)(C4)C3)c(OC)c1	nt	-1.4	2	-40	5
CCN(CC(=O)Nc1ccccc1SC)Cc1nc2ccccc2c(=O)[nH]1	nt	-1	nt	-5	nt
CCOC(=O)/C(C#N)=C1\Nc2ccccc2N=C1N(CC(C)C)CC(C)C	-1.6	-0.2	76*	-7	81*
COc1ccccc1NC(=S)N(Cc1ccco1)Cc1cc2cccc(C)c2[nH]c1=O	-0.93	-0.63	1	15	100*	Lmaj promast 1uM=18

High-throughput results (PubChem BioAssay)
